# Assay outcomes (PubChem BioAssay)
# Sampled rows, rich in hits. Any-hit rate of the full collection: about 32%.
# CYP2C9 act: activators of human CYP2C9; P11712; 1.4% of 96,000 active; activation factor at 5 µM; recombinant CYP2C9, luciferin-H conversion, luminescence; hits give high values; factor 1 = untreated enzyme, 0 = blocked;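 active = activation factor of 2 or more for CYP2C9 at a 5 µM dose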
# Target sequence (P11712 whole entry, looked up): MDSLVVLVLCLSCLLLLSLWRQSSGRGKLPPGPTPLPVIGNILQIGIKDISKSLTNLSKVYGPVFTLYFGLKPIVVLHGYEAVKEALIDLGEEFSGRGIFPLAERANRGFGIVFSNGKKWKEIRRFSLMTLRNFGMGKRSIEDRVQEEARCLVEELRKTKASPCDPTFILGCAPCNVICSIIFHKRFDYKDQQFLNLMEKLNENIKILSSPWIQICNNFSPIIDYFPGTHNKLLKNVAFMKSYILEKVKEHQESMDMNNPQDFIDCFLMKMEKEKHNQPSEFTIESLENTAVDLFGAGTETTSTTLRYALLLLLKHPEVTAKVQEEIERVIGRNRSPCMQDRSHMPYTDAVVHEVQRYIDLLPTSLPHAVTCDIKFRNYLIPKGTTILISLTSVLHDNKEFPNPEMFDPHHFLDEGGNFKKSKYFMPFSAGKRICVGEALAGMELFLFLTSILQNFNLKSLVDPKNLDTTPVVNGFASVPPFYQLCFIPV
# CYP2C9 inh: human CYP2C9 inhibition. inhibition, % at 5 µM. P11712. CYP2C9 Supersomes, luciferin-H conversion, luminescence. 20% of 96,000 active. AID 777;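 active = blocking of liver enzyme CYP2C9 beyond about 50% at 5 µM, limit read from the data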
# CYP2C19 activ: activators of human cytochrome P450 2C19 | P33261 | activation factor at 5 µM | recombinant CYP2C19, luciferin-H EGE luminescence; hits give high values; 0 = fully inhibited enzyme, 1 = untreated enzyme | 96,000 tested, under 10 active;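 active = activation factor of at least 2 at 5 µM in the primary screen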
# PostGolgi yeast: growth inhibition of a yeast mutant, post-Golgi transport screen; 0.9% of 98,000 active; post-Golgi transport phenotypic cell assay; AID 739; inhibition, % at 10 µM;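 also: yeast cells grown in 1536-well plates; yeast grown about 18 h at 30C before absorbance read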
# PostGolgi ctrl: inhibits growth of the yeast control strain. AID 738. 5% of 98,000 active. inhibition, % at 10 µM. efflux-deficient yeast background strain, growth absorbance A615, 16 h
# CYP2C19 inh: human CYP2C19 inhibition; P33261; 21% of 96,000 active; inhibition, % at 5 µM; CYP2C19 Supersomes, luciferin-H EGE luminescence, 30 min;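 active = CYP2C19 inhibition above a set limit at 5 µM in the primary screen, cut at about 50% in these data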
# Numbers stand for hits; – = inactive; · = not tested or not shown. Rule as the data show it, unless noted: active = inhibition above about 30%; inactive = the rest.
SMILES,CYP2C9 act,CYP2C9 inh,CYP2C19 activ,PostGolgi yeast,PostGolgi ctrl,CYP2C19 inh
c1cncc(-c2nc(N3CCOCC3)c3ccccc3n2)c1,–,66,–,–,–,–
Cc1nn(C)cc1CNC(=O)Nc1ccc(Br)cc1Cl,–,–,–,–,–,–
CC(=O)c1cc(CC=C(C)C)c(O)cc1O,–,80,–,–,–,–
CC1=C(C(=O)Nc2ccccc2C)C(c2ccc(C)o2)N2C(=O)CSC2=N1 (stereo unspecified),–,–,–,–,–,–
COc1ccc(Cc2nnc(-c3cccc(C)c3)o2)cc1OC,·,·,·,–,–,·
C=CCOCC(O)CS(=O)(=O)Cc1ccc(Cl)cc1 (stereo unspecified),–,–,–,–,–,74
COc1ccc(NCc2nnc(SCC(=O)Nc3cc(C)cc(C)c3)o2)cc1,–,–,–,–,–,–
Cc1nn(Cc2ccccc2Cl)c(C)c1NC(=O)C1C2CCC(O2)C1C(=O)O (stereo unspecified),–,–,–,–,–,94.1
COc1ccc(C(=O)Nc2nc(C)c(C)s2)cc1OC,–,–,–,–,–,–
CCN(CC)c1ccc(C(=S)N2CCN(c3ccccc3)CC2)cc1,–,–,–,–,–,–
O=C(Nc1ccc(Cl)c(C(F)(F)F)c1)C1CCCN(S(=O)(=O)c2cnc[nH]2)C1 (stereo unspecified),–,94,–,–,–,93
Cc1cc(C)n(-c2nc(NCCCO)c3c4c(sc3n2)CCCC4)n1,–,–,–,–,35,–
Cc1cc(C)n(-c2cc(-n3nc(C)cc3C)ncn2)n1,–,–,–,–,–,–
COc1cc(NC(=O)c2cccs2)c(OC)cc1NC(=O)CCn1nnc2ccccc21,–,–,–,–,–,–
O=c1c2ccccc2nc(COc2ccccc2)n1/N=C/c1ccco1,–,79,–,–,–,62
O=C(Nc1ccc2c(c1)OCO2)C1CC(c2ccc(F)cc2)=NO1 (stereo unspecified),–,–,–,–,–,53
CC(C)C1Cc2c(C#N)c(N)sc(=S)c2CO1 (stereo unspecified),–,84,–,–,–,51
COc1ccc(N2CCN(C(=O)CSc3nnc(Cn4nnc5ccccc54)n3C)CC2)cc1,–,–,–,–,–,–
Cc1cc(C(=O)Nc2c(C)nn(Cc3c(Cl)cccc3Cl)c2C)no1,–,–,–,–,32.5,–
Cc1oc2c(C)c(O)ccc2c(=O)c1-c1ccc2ccccc2n1,–,–,–,–,–,–
Cc1ccc(CNC(=O)CCCn2c(=O)[nH]c3ccccc3c2=O)cc1,–,–,–,–,–,–
CC(CN1CCCC(C(N)=O)C1)c1ccccc1 (stereo unspecified),–,–,–,–,–,–
COc1ccc(-c2cn3nc4c(nc3n2)CCCC4)cc1,–,–,–,–,–,–
COc1ccc(OC)c(CN2CCN(c3ccccc3OC)CC2)c1,–,–,–,–,–,77.9
COC(=O)c1ccc(CN2C(=O)NC3(CCCCC3C)C2=O)o1 (stereo unspecified),–,–,–,–,–,–
SMILES,CYP2C9 act,CYP2C9 inh,CYP2C19 activ,PostGolgi yeast,PostGolgi ctrl,CYP2C19 inh
Cc1cccnc1NC(=O)Nc1cccs1,–,–,–,–,–,50
CCCCCCn1c(CN2CCCCC2CC)nc2c1c(=O)n(C)c(=O)n2C (stereo unspecified),–,–,–,–,–,–
CCN(CC)S(=O)(=O)c1ccc(C(=O)NCc2cccs2)cc1,–,53.2,–,–,–,–
CCOC(=O)N1CCN(C(=O)CN(c2cccc(C)c2)S(=O)(=O)c2ccccc2)CC1,–,72,–,–,–,–
CCCCOc1ccc(C2CC(=O)NC2=O)cc1 (stereo unspecified),–,–,–,–,–,–
COc1cc(S(=O)(=O)NCCc2ccc3c(c2)OCO3)ccc1-n1cnnn1,–,87.3,–,–,–,95.7
COC(=O)NC1CCC(CC2CCC(NC(=O)OC)CC2)CC1 (stereo unspecified),–,–,–,–,49,–
CN1CCN(c2ccccc2NC(=O)Cc2cn(C)c3ccccc23)CC1,–,–,–,–,–,–
Cn1c(=O)c2c(nc(NCc3ccccc3)n2Cc2ccc(F)cc2)n(C)c1=O,·,·,·,–,39.0,·
COc1ccc(/C(N)=N/OC(=O)Cc2ccc(OC)c(OC)c2)cc1,–,65,–,–,–,–
CCOC(=O)Cc1cnc(NC(=O)Cn2nnc(-c3ccc(OCC)cc3)n2)s1,–,85,–,–,–,66
COc1ccc(Cn2c(C)c(C)c(C#N)c2NC(=O)Nc2ccc(Cl)cc2)cc1,–,–,–,–,–,–
CN(C)S(=O)(=O)c1cccc(C(=O)Nc2cc(Cl)cc(Cl)c2)c1,–,98,–,–,–,–
Clc1ccc(-c2nc3cnccn3c2NC2CCCC2)cc1,–,89,–,–,31,76
COc1ccc(-c2nnn(CC(=O)NCCc3c[nH]c4ccccc34)n2)cc1OC,·,·,–,–,–,64
CN1CCN(c2ccccc2NC(=O)c2ccc(-c3ccccc3)cc2)CC1,–,70,–,–,–,94
Cc1ccc(-c2cc(C(=O)N3CCOCC3)c3ccccc3n2)cc1,–,–,–,–,–,69.6
Cc1ccc(-c2cc(C(F)(F)F)nc(SCC(=O)c3cccc([N+](=O)[O-])c3)n2)cc1,–,–,–,–,–,–
CC(C)c1nc(N2CCCC2)c(C#N)c2c1CCCC2,–,55,–,–,–,54
CCS(=O)(=O)c1ccc(S(=O)(=O)CC)s1,–,–,–,–,–,–
Cn1nnnc1SCC(=O)Nc1ccc(Cl)cc1Cl,–,–,–,·,·,–
COc1ccc(CNC(=O)/C=C/c2cc([N+](=O)[O-])ccc2OC(F)F)cc1OC,2.1,–,–,–,–,–
c1ccc(-c2noc(-c3ccco3)n2)nc1,–,–,–,–,–,77
CCOC(=O)c1cnn(-c2ccc(C)cc2)c1N,–,–,–,–,–,–
Nc1cccc(Nc2nc(OC(C(F)(F)F)C(F)(F)F)nc(OC(C(F)(F)F)C(F)(F)F)n2)c1,–,–,–,–,–,–
O=C(CCl)Nc1ccccc1Sc1ccccc1,–,–,–,–,–,64
Cc1cc(Cl)c(S(=O)(=O)N2CC(C)OC(C)C2)cc1OCC(N)=O (stereo unspecified),–,–,–,–,–,–
O=C1CC(C(=O)Nc2ncccn2)C(c2ccccc2)O1 (stereo unspecified),–,–,–,–,–,–
